# Experimental data as given in PubChem BioAssay.
# Activity calls are given as the source filed them.
# What was measured:
# [1] = target: Albumin (Bos taurus) (UniProt P02769); assay: compounds binding labelled BSA control protein – biochemical, small-molecule microarray, Alexa647 label, 635/667 nm fluorescence, artefact control for SMM control protein annotation, profiling panel (AID 1118); details: BSA-A647 binding, fluorescence 635 nm, higher = more signal;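 also: score merges 667 nm emission intensity and signal-to-noise per printed compound spot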
# Sequence of Albumin (Bos taurus) (P02769 whole entry, looked up): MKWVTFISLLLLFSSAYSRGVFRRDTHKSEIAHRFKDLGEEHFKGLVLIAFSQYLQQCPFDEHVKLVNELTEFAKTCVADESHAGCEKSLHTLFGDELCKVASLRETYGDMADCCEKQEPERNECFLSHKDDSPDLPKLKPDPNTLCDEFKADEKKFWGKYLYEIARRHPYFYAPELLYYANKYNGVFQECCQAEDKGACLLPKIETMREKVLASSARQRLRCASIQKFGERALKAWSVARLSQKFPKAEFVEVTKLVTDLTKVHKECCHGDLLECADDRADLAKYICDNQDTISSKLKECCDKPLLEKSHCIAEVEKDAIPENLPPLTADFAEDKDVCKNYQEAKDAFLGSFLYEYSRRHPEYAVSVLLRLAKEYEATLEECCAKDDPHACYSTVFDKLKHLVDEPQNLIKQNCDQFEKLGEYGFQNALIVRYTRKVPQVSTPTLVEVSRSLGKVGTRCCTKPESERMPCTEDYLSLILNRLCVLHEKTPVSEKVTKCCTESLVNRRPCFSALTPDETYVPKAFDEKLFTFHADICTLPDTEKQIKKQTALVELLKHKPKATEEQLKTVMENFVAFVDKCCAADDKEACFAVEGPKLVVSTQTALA
# [2] = probe aXIP binding to arrayed compounds – biochemical, NeuroSMM set, 635/667 nm fluorescence, primary screen (AID 1119); details: small-molecule microarray, higher = more signal, called active from +8 up or from −8 down;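 also: probe is the protein aXip251-270 applied at 1 µg/mL to compound-printed slides; binding of probe to printed compounds measured as 667 nm fluorescence plus signal to noise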
# [3] = probe aNOTCH3 binding on compound microarray – biochemical, small-molecule microarray, 635/667 nm fluorescence, primary screen (AID 1120); details: higher = more signal;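 also: probe is a biotin-tagged antibody raised against NOTCH3 rather than NOTCH3 protein; score merges spot fluorescence near 667 nm with spot signal to noise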
# [4] = probe aNOTCH2 binding on compound microarray – biochemical, small-molecule microarray, 635/667 nm fluorescence, primary screen (AID 1121); details: higher = more signal;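 also: score merges feature fluorescence read at 667 nm with its signal to noise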
# [5] = target: Carbonic anhydrase 2 (Homo sapiens) (UniProt P00918); assay: compounds binding carbonic anhydrase 2 – biochemical, small-molecule microarray, Alexa647-labelled CAII, profiling panel (AID 1122); details: CAII-A647 binding fluorescence, higher = more signal
# [6] = COS7 lysate on small-molecule microarray, probe aHis, 635 nm (AID 1123); details: COS7 cell lysate, fluorescence, higher = more signal;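 also: z-score combines 667nm fluorescence intensity with signal-to-noise per printed compound spot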
# [7] = probe aLAP1 signal on lysate-treated microarray – cell lysate, small-molecule microarray, COS7 lysate, primary screen (AID 1124); details: probe aLAP1, fluorescence, higher = more signal;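 also: lysate comes from COS7 cells expressing LAP1 and is applied at 0.3 µg/mL; score merges spot fluorescence near 667 nm with signal-to-noise over triplicate slides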
# [8] = system: Sam68 (KHDRBS1); assay: compounds binding KHDRBS1 protein – biochemical, small-molecule microarray, 635 nm fluorescence, primary screen (AID 1125); details: higher = more signal;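 also: score merges 667 nm channel intensity with signal to noise over triplicate slides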
# [9] = system: Chordin-like protein 2 (CHRDL2); assay: compounds binding chordin-like 2 – biochemical, small-molecule microarray, 635 nm fluorescence, primary screen (AID 1126); details: fluorescence 635 nm, higher = more signal;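 also: printed compound slides probed with Chrdl2 protein at 4 µg/mL for 1 h at 4 C; score merges 667 nm emission intensity with signal to noise over three replicate slides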
# [10] = target: Concanavalin-A (Canavalia ensiformis) (UniProt P02866); assay: compounds binding concanavalin A lectin – biochemical, small-molecule microarray, Alexa647 label, 635 nm, artefact control for SMM control protein annotation, primary screen (AID 1127); details: ConA-A647 binding fluorescence, higher = more signal;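 also: z combines 667 nm emission intensity with signal-to-noise across three replicate slides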
# Sequence of Concanavalin-A (Canavalia ensiformis) (P02866 whole entry, looked up): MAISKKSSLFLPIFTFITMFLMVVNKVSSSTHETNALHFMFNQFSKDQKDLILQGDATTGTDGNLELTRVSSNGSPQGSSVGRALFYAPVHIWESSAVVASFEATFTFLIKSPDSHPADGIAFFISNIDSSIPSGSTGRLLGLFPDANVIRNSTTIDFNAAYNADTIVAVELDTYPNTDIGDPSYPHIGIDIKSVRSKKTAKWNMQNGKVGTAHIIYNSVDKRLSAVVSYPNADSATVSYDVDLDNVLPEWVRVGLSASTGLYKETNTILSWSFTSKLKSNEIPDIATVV
# [11] = compounds binding Alexa647 anti-His antibody – biochemical, small-molecule microarray, 635 nm fluorescence, artefact control for SMM control protein annotation, primary screen (AID 1128); details: higher = more signal;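 also: score merges feature fluorescence with signal-to-noise for each printed compound spot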
# [12] = system: Human papillomavirus type 1a E7 protein (residues 1-88); assay: HPV1a E7 small-molecule binders, primary screen, biochemical, small-molecule microarray, residues 1-88, 635 nm (AID 1129); details: small-molecule microarray binding, fluorescence 635 nm; higher = more signal
# [13] = target: Focal adhesion kinase 1 (Homo sapiens) (UniProt Q05397); assay: PTK2 protein binding on printed compound slides – biochemical, small-molecule microarray, 635/667 nm fluorescence, BSA, DTT, primary screen (AID 1130); details: 635 nm fluorescence, higher = more signal;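 also: composite of spot emission at 667 nm and signal to noise over triplicate slides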
# Sequence of Focal adhesion kinase 1 (Homo sapiens) (Q05397 whole entry, looked up): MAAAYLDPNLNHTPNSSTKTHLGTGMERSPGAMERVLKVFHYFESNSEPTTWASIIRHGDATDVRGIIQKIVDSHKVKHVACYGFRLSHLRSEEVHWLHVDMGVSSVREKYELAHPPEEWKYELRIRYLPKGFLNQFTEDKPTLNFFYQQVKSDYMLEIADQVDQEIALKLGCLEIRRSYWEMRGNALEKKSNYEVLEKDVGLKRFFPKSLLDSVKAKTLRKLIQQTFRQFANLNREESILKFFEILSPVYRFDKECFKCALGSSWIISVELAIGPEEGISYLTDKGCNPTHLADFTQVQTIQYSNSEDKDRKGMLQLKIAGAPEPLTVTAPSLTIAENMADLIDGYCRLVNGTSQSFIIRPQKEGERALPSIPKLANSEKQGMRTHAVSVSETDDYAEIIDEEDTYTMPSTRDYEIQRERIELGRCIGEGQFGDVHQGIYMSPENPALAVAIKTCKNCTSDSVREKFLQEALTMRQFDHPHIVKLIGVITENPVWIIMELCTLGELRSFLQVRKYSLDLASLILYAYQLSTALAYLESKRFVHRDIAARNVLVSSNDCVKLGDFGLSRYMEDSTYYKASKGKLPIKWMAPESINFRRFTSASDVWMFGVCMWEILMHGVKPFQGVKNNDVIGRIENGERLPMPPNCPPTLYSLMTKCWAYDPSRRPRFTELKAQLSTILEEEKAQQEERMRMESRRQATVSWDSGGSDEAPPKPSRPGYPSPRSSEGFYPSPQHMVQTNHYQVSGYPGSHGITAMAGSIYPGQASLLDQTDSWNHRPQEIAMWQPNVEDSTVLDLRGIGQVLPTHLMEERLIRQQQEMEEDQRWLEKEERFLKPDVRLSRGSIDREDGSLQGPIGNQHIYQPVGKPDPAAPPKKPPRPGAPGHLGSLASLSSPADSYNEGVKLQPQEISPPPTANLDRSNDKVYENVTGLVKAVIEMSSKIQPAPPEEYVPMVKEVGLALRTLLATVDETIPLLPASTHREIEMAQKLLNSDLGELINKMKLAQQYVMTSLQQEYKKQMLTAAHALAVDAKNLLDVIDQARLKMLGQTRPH
# [14] = system: Fibrinogen (Alexa647-labelled); assay: Alexa647-fibrinogen binding to printed small molecules – biochemical, small-molecule microarray, 635/667 nm fluorescence, artefact control for SMM control-protein annotation, profiling panel (AID 1131); details: fibrinogen-A647 binding fluorescence, higher = more signal;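 also: z-score merges 667 nm fluorescence with per-spot signal-to-noise over triplicate slides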
# [15] = target: Follistatin (Homo sapiens) (UniProt P19883); assay: FST protein binding to printed compounds – biochemical, small-molecule microarray, 635/667 nm fluorescence, primary screen (AID 1132); details: 635 nm fluorescence, higher = more signal
# Sequence of Follistatin (Homo sapiens) (P19883 whole entry, looked up): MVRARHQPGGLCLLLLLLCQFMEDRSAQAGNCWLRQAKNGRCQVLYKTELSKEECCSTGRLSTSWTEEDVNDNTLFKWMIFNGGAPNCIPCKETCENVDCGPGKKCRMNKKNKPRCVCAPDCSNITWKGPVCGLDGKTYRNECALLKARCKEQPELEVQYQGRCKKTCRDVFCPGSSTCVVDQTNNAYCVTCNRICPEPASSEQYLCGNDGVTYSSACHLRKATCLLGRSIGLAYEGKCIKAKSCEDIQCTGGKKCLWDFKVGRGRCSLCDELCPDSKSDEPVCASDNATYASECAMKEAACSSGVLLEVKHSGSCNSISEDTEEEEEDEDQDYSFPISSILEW
# [16] = target: Fibroblast growth factor 2 (Homo sapiens) (UniProt P09038); assay: basic fibroblast growth factor binding to printed compounds – biochemical, small-molecule microarray, 635/667 nm fluorescence, primary screen (AID 1133); details: FGF2, fluorescence 635/667, higher = more signal
# Sequence of Fibroblast growth factor 2 (Homo sapiens) (P09038 whole entry, looked up): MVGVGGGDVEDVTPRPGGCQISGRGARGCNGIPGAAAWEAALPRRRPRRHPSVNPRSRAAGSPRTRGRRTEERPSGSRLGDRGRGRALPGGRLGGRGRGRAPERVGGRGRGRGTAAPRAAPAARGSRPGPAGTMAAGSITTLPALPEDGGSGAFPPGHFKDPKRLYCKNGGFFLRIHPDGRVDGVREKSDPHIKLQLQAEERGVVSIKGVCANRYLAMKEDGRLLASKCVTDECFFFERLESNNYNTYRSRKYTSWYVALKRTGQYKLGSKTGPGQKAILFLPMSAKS
# [17] = JC-1 mitochondrial potential readout, lung cancer cells – cell-based, A549, JC-1 fluorescence, basal, 24 h, 100 nL, profiling panel (AID 1138); details: higher = more signal;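 also: A549 lung adenocarcinoma cells under basal conditions with no added stimulus; test concentration not given here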
# [18] = system: Lefty1; assay: Lefty1 protein binding to printed compounds – biochemical, small-molecule microarray, 635/667 nm fluorescence, primary screen (AID 1139); details: fluorescence 635/667, higher = more signal
# [19] = system: wheat germ agglutinin (Triticum aestivum), Alexa647-labelled; assay: Alexa647-WGA lectin binding to printed small molecules – biochemical, small-molecule microarray, 635/667 nm fluorescence, artefact control for SMM control-protein annotation, profiling panel (AID 1140); details: WGA-A647 binding, 635 nm fluorescence, higher = more signal;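 also: score merges 667 nm feature emission with signal to noise over triplicate slides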
# [20] = target: Luciferin 4-monooxygenase (Photinus pyralis) (UniProt P08659); assay: inhibition of purified Photinus pyralis luciferase – biochemical, luminescence, purified enzyme, 2006 set, primary screen (AID 1141); details: purified firefly luciferase, SteadyGlo luminescence, 30 min; higher = more signal, called active from +8 up or from −8 down;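 also: cell-free assay with purified firefly luciferase at 100 ng per well in PBS; test concentration not given here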
# Sequence of Luciferin 4-monooxygenase (Photinus pyralis) (P08659 whole entry, looked up): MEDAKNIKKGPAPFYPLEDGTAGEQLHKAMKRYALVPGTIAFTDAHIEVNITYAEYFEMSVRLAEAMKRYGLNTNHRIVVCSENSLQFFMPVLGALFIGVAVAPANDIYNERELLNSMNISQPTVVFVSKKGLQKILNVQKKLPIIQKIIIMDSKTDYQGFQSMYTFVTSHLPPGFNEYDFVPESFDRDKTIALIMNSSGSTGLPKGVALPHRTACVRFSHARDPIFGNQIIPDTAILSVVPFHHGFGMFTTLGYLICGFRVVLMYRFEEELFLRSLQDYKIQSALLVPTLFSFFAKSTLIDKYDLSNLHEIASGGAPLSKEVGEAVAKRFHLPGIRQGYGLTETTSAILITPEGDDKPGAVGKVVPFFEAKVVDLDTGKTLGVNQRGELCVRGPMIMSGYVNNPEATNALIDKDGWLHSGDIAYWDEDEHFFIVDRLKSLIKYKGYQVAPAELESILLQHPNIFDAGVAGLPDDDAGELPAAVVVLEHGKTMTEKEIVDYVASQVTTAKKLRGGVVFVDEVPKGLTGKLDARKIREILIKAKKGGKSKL
Compound,composite z-score [1],composite Z-score [2],composite z-score [3],composite z-score [4],composite z-score [5],composite z-score [6],composite z-score [7],composite z-score [8],composite z-score [9],composite z-score [10],composite z-score [11],composite z-score [12],composite z-score [13],composite z-score [14],composite z-score [15],composite z-score [16],z-score [17],composite z-score [18],composite z-score [19],z-score [20]
C=CCOC(=O)[C@H]1[C@@H]2C(=O)O[C@@H](c3ccccc3)[C@@H](c3ccccc3)N2[C@@H](c2ccc(OCCOC(=O)[C@H]3C[C@H]4C(=O)N[C@@H](CCCC[N+](C)(C)C)C(=O)N4[C@H]3c3ccc(O)cc3)cc2)[C@]12C(=O)Nc1ccccc12,-0.317,0.0338 (inactive),0.0306,-0.14,0.456,0.776,0.411,0.028,0.518,0.843,0.94,-0.0508,0.193,0.252,1.16,0.703,0.193,0.653,0.22,-1.28 (inactive)
O=C1O[C@H](c2ccccc2)[C@H](c2ccccc2)N2[C@H]1[C@@H](C(=O)N1CCCCCCC1)[C@]1(C(=O)Nc3ccc(C#CC4=CCCCC4)cc31)[C@H]2c1ccc(O)cc1,0.599,10.9 (active),2.37,1.22,1.1,5.31,1.2,1.35,1.71,1.14,3.04,1.36,5.6,0.535,1.56,1.22,-0.233,1.82,1.81,0.289 (inactive)
CCN(CC)c1ccc(N2CC=CC34O[C@@H]5C=CCOC(=O)[C@@H]5[C@H]3C(=O)N(CCCCCO)[C@@H]4C2=O)cc1 (stereo not given in full),0.347,1.21 (inactive),-0.193,-0.146,0.861,1.17,1.04,-0.0514,-1,-1.47,3.37,-0.959,-0.0973,-1.59,-0.915,-0.551,1.24,-0.439,-0.559,-0.439 (inactive)
O=C1C2C=CC(C(O)C3CC=CCC3)N(n3cnnc3)C2C(=O)N1Cc1ccccc1 (stereo not given),-0.952,0.241 (inactive),-0.213,-0.202,0.903,0.233,1.34,0.185,-1.69,-0.137,0.794,-0.288,0.559,0.909,-0.439,-1.14,-0.704,-1.07,0.451,0.934 (inactive)
C=CCN1C(=O)[C@]2(COC(c3ccc(OCCCO)cc3)=N2)Cc2ccccc21,0.284,-0.586 (inactive),-0.0362,-0.0583,0.627,2.78,1.11,0.487,0.0453,0.953,3.08,1.15,0.0652,0.885,1.08,1.08,0.604,-0.14,-0.0492,-3.52 (inactive)
CC1CC/C=C\[C@H]2OC34C=CCN(c5ccc6ccccc6c5)C(=O)[C@H]3N(CCCCCO)C(=O)[C@@H]4C2C(=O)O1 (stereo not given in full),-0.158,0.322 (inactive),-0.372,-0.0941,-0.622,-0.357,-0.615,-1.95,-1.25,-1.23,-0.946,-0.824,-0.673,-2.2,-1.02,-1.65,0.987,-0.994,-0.0369,-0.391 (inactive)
